In PubChem BioAssay AID1159580 (chemical genetic matrix, 2015):
Hit rate of the full screen: of about 5,500 compounds, about 2,000 (36%) were called active. About 18% were inconclusive and are not listed. Rule as the data show it: active = normalized growth mostly below about 0.91 (no sharp cut-off); inconclusive = no clear call, values can overlap the other calls; inactive = mostly above about 0.92. The list shows a part of the results.

Test: chemical genetic growth profiling, strain panel (AID 1159580);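 also: tested at 20 µM; growth read once vehicle control cultures reached saturation at 30 °C; 1 = growth at the plate median or of vehicle wells; lower values mean less growth of the strain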
Settings: S. cerevisiae deletion strains, growth OD
[1] = locus YHR030C, strain SLT2, stronger effect = lower value

Measured: normalized growth

CC(C)C[C@@H](NC(=O)OCC1c2ccccc2-c2ccccc21)C(=O)O
inactive: locus YAL021C, strain ccr4, stronger effect = lower value 0.988 | locus YAL026C, strain drs2, stronger effect = lower value 0.982 | locus YAL030W, strain snc1, stronger effect = lower value 0.991 | locus YBL061C, strain skt5, stronger effect = lower value 1.01 | locus YBR009C, strain hhf1, stronger effect = lower value 1.01 | locus YBR023C, strain chs3, stronger effect = lower value 1 | locus YBR171W, strain sec66, stronger effect = lower value 1 | locus YBR231C, strain swc5, stronger effect = lower value 1.01 | locus YBR279W, strain paf1, stronger effect = lower value 0.998 | locus YCL011C, strain gbp2, stronger effect = lower value 0.993 | locus YCL016C, strain dcc1, stronger effect = lower value 0.983 | locus YCL061C, strain MRC1, stronger effect = lower value 1 | locus YCL069W, strain vba3, stronger effect = lower value 0.995 | locus YCR088W, strain abp1, stronger effect = lower value 0.992 | locus YDL005C, strain med2, stronger effect = lower value 0.986 | locus YDL040C, strain nat1, stronger effect = lower value 0.985 | locus YDR001C, strain nth1, stronger effect = lower value 0.977 | locus YDR069C, strain doa4, stronger effect = lower value 0.993 | locus YDR137W, strain rgp1, stronger effect = lower value 0.962 | locus YDR159W, strain sac3, stronger effect = lower value 1.04 | locus YDR195W, strain ref2 0.945 | locus YDR297W, strain sur2, stronger effect = lower value 1 | locus YDR334W, strain swr1, stronger effect = lower value 0.988 | locus YDR335W, strain msn5, stronger effect = lower value 0.991 | locus YDR392W, strain spt3, stronger effect = lower value 0.955 | locus YEL003W, strain gim4, stronger effect = lower value 0.999 | locus YEL037C, strain rad23, stronger effect = lower value 0.998 | locus YEL061C, strain CIN8 (second series), stronger effect = lower value 0.997 | locus YER015W, strain faa2, stronger effect = lower value 0.997 | locus YER016W, strain bim1, stronger effect = lower value 0.993 | locus YER111C, strain swi4, stronger effect = lower value 1 | locus YER155C, strain BEM2 (second series), stronger effect = lower value 1.02 | locus YFR010W, strain ubp6, stronger effect = lower value 0.991 | locus YGL167C, strain pmr1, stronger effect = lower value 0.999 | locus YGL173C, strain kem1, stronger effect = lower value 1 | locus YGL227W, strain vid30, stronger effect = lower value 0.996 | locus YGL240W, strain doc1, stronger effect = lower value 1.01 | locus YGL253W, strain hxk2, stronger effect = lower value 1 | locus YHR013C, strain ard1, stronger effect = lower value 0.998 | locus YHR027C, strain rpn1, stronger effect = lower value 0.984 | [1] 0.966 | locus YHR079C, strain IRE1, stronger effect = lower value 0.976 | locus YHR142W, strain chs7, stronger effect = lower value 0.996 | locus YJL092W, strain hpr5, stronger effect = lower value 1 | locus YJL095W, strain BCK1 (second series), stronger effect = lower value 0.999 | locus YJL095W, strain BCK1, stronger effect = lower value 0.98 | locus YJL115W, strain asf1, stronger effect = lower value 0.979 | locus YJL129C, strain trk1, stronger effect = lower value 1 | locus YJL154C, strain vps35, stronger effect = lower value 0.986 | locus YJL164C, strain tpk1, stronger effect = lower value 0.971 | locus YJL166W, strain qcr8, stronger effect = lower value 1 | locus YJL187C, strain SWE1, stronger effect = lower value 0.996 | locus YJR066W, strain TOR1, stronger effect = lower value 0.89 | locus YKL160W, strain elf1, stronger effect = lower value 0.99 | locus YKR026C, strain gcn3, stronger effect = lower value 1 | locus YKR091W, strain srl3, stronger effect = lower value 0.981 | locus YLL001W, strain dnm1, stronger effect = lower value 0.974 | locus YLL026W, stronger effect = lower value 0.992 | locus YLL041C, strain sdh2, stronger effect = lower value 1 | locus YLR027C, strain aat2, stronger effect = lower value 1 | locus YLR113W, strain HOG1, stronger effect = lower value 0.888 | locus YLR221C, strain rsa3, stronger effect = lower value 1.03 | locus YLR258W, strain gsy2, stronger effect = lower value 1 | locus YLR262C, strain YPT6 (second series), stronger effect = lower value 0.949 | locus YLR320W, strain mms22, stronger effect = lower value 1.02 | locus YLR342W, strain FKS1, stronger effect = lower value 0.99 | locus YLR357W, strain rsc2, stronger effect = lower value 0.97 | locus YLR370C, strain arc18, stronger effect = lower value 1.01 | locus YLR384C, strain iki3, stronger effect = lower value 0.991 | locus YML120C, strain ndi1, stronger effect = lower value 0.994 | locus YMR058W, strain fet3, stronger effect = lower value 0.991 | locus YMR125W, strain sto1, stronger effect = lower value 0.965 | locus YMR129W, stronger effect = lower value 0.998 | locus YMR205C, strain PFK2, stronger effect = lower value 0.973 | locus YMR231W, strain pep5, stronger effect = lower value 0.971 | locus YNL071W, strain lat1, stronger effect = lower value 0.995 | locus YNL183C, strain NPR1, stronger effect = lower value 0.888 | locus YNL209W, strain ssb2, stronger effect = lower value 0.997 | locus YNL248C, strain rpa49, stronger effect = lower value 0.978 | locus YNL322C, strain KRE1 (second series), stronger effect = lower value 1 | locus YNR049C, strain mso1, stronger effect = lower value 0.998 | locus YOR001W, strain rrp6, stronger effect = lower value 1.01 | locus YOR070C, strain gyp1, stronger effect = lower value 0.991 | locus YOR080W, strain dia2, stronger effect = lower value 1.01 | locus YOR083W, strain WHI5, stronger effect = lower value 0.986 | locus YOR106W, strain vam3, stronger effect = lower value 0.963 | locus YOR231W, strain MKK1, stronger effect = lower value 0.949 | locus YOR265W, strain rbl2, stronger effect = lower value 1 | locus YOR270C, strain vph1, stronger effect = lower value 0.954 | locus YOR290C, strain snf2, stronger effect = lower value 0.956 | locus YPL051W, strain arl3, stronger effect = lower value 1.01 | locus YPL078C, strain atp4, stronger effect = lower value 0.979 | locus YPL106C, strain sse1, stronger effect = lower value 1.02 | locus YPL240C, strain hsp82, stronger effect = lower value 1.01 | locus YPL256C, strain CLN2, stronger effect = lower value 0.945

O=C(NCCCCO)OCC1c2ccccc2-c2ccccc21
inactive: locus YAL013W, strain DEP1, stronger effect = lower value 1 | locus YBR229C, strain ROT2, stronger effect = lower value 0.997 | locus YDL101C, strain DUN1, stronger effect = lower value 1 | locus YDR150W, strain NUM1, stronger effect = lower value 0.986 | locus YEL061C, strain CIN8, stronger effect = lower value 0.985 | locus YGR078C, strain PAC10, stronger effect = lower value 0.991 | locus YGR229C, strain SMI1, stronger effect = lower value 0.987 | [1] 0.867 | locus YHR087W, strain rtc3, stronger effect = lower value 0.987 | locus YJR043C, strain POL32, stronger effect = lower value 0.989 | locus YJR075W, strain HOC1, stronger effect = lower value 1.01 | locus YLR039C, strain RIC1, stronger effect = lower value 1.02 | locus YLR058C, strain SHM2 (second series), stronger effect = lower value 0.98 | locus YLR085C, strain ARP6, stronger effect = lower value 0.886 | locus YLR262C, strain YPT6, stronger effect = lower value 1.02 | locus YML094W, strain GIM5, stronger effect = lower value 0.955 | locus YMR219W, strain ESC1, stronger effect = lower value 0.995 | locus YMR263W, strain SAP30, stronger effect = lower value 0.959 | locus YMR307W, strain GAS1, stronger effect = lower value 0.812 | locus YNL153C, strain GIM3, stronger effect = lower value 0.983 | locus YNL298W, strain CLA4 (second series), stronger effect = lower value 0.929 | locus YNL322C, strain KRE1, stronger effect = lower value 1 | locus YNR030W, strain Alg12, stronger effect = lower value 0.963 | locus YPL055C, strain LGE1, stronger effect = lower value 0.953 | locus YPL241C, strain CIN2, stronger effect = lower value 0.937 | locus YPR135W, strain CTF4, stronger effect = lower value 0.959
